# Experimental data: PubChem BioAssay
# Assay: reversal of MRP1-mediated doxorubicin resistance, pilot screen, H69AR cells, doxorubicin co-treatment (AID 601)
# Settings: H69AR cells + 2 uM doxorubicin, CellTiter-Glo, 72 h; measured here: viability with 2 uM doxorubicin; at 10 µM; stronger effect = lower value
row,SMILES,viability
1,O=C(CNC(=O)c1cccs1)NCCN1CCN(c2ccccc2F)CC1,77.2%
2,Cc1ccc(Cn2ccc(NC(=O)c3noc4c3CCCC4)n2)cc1,88.6%
3,COc1cc(NC(=O)c2cc(-n3cnnc3)ccc2Cl)cc(OC)c1,83.7%
4,COC(=O)c1ccccc1NC(=O)c1ccc(-c2ccccc2F)o1,53.2%
5,O=C(CN1C(=O)CCS(=O)(=O)c2ccccc21)NCc1ccc(F)cc1,95.3%
6,Cc1c(O)c(CN2CCCC(C)C2)cc2c3c(c(=O)oc12)CCC3 (stereo not drawn),86.1%
7,CC1(C)NC(=O)N(CC(O)CN2CCCCC2)C1=O (stereo not drawn),96%
8,CCCOc1ccc(N2C(=O)CC(NCCCN3CCC(C(N)=O)CC3)C2=O)cc1 (stereo not drawn),91.9%
9,Cc1ccc(Nc2nnns2)cc1C,89.7%
10,COc1ccc(S(=O)(=O)N2CCC(C(=O)NCc3ccco3)CC2)cc1,88.5%
11,C=C(CC)C(=O)c1ccc(OCC(=O)O)c(Cl)c1Cl,48.5%
12,Cc1cccc(OCC(=O)Nc2ccccc2N2CCN(C(=O)C(C)C)CC2)c1C,86%
13,O=C(NC1CC1)c1cccc(Nc2ccc(-c3ccc4c(c3)OCCO4)nn2)c1,61.2%
14,CNCCCC12CCC(c3ccccc31)c1ccccc12,63.8%
15,Cc1ccccc1C(=O)N1CCC(C(=O)Nc2ccc(S(=O)(=O)N3CCCC3)cc2)CC1,82.7%
16,CC(=O)c1cc(-c2ccccc2)n(CC(=O)N2CCN(C3CCCC3)CC2)c1C,80.6%
17,CCOc1ccccc1N1C(=O)CC(Sc2ncccc2C(=O)O)C1=O (stereo not drawn),87.2%
18,Clc1ccccc1-c1nnc2sc(-c3ccccn3)nn12,77.8%
19,COc1ccc(Cl)c(N2CCN(CCCNC(=O)Nc3ccc(C)cc3)CC2)c1,60.3%
20,COc1ccc(Cl)cc1N1CCN(CCNC(=O)Nc2ccccc2C)CC1,71.4%

row,SMILES,viability
1,C=CCn1c(Cc2csc(N)n2)nnc1SCC(=O)OCC,96.6%
2,COc1cc2nc(N3CCN(C(=O)C4COc5ccccc5O4)CC3)nc(N)c2cc1OC (stereo not drawn),23.7%
3,CC(=O)Nc1ccc(S(=O)(=O)N2CCN(Cc3ccncc3)CC2)cc1,90.5%
4,C[C@]12CC[C@@H]3c4ccc(OC(=O)c5ccccc5)cc4CC[C@H]3[C@@H]1CC[C@@H]2O,48%
5,CCN(c1ccccc1)S(=O)(=O)c1ccc(F)cc1C,83.2%
6,CC(=O)Nc1cccc(NC(=O)CSc2nnnn2C)c1,95.9%
7,COc1ccccc1N1CCN(Cc2nc(N)nc(Nc3ccc(C)c(Cl)c3)n2)CC1,65.1%
8,COc1cccc(-c2cc(C(=O)Nc3cc(C)n(Cc4ccc(Cl)cc4)n3)no2)c1,58.5%
9,CC(=O)C(Sc1ncnc2c1nnn2-c1ccc(F)cc1)C(=O)N(C)C (stereo not drawn),61%
10,Cc1ccccc1NS(=O)(=O)c1ccc(NC(=O)c2ccco2)cc1,89.7%
11,Cc1cc(-n2c(C)cc(C(=O)CSc3nnnn3-c3ccc(Cl)cc3)c2C)no1,44.3%
12,c1ccc(OCCOc2ncnc3sccc23)cc1,91.7%
13,CNCCCN1c2ccccc2CCc2ccccc21,75.8%
14,O=S(=O)(c1ccc(Oc2ccc(-c3nnco3)cc2)nc1)N1CCC(Cc2ccccc2)CC1,60.4%
15,COc1cccc(CN2C(=O)C3(C(C#N)=C(N)OC4=C3C(=O)CCC4)c3ccccc32)c1 (stereo not drawn),12.6%
16,COC(=O)Nc1nc2ccc(Sc3ccccc3)cc2[nH]1,25.1%
17,CC(C)c1ccc(-c2nc(N3CCOCC3)[nH]c(=O)c2C#N)cc1,96.4%
18,COc1ccc2oc(C)c(C(=O)Cn3ccnc3)c2c1,90.1%
19,O=C(CCN1CCOCC1)Nc1ccc2c(c1)CCC2,86.8%

# Same assay, conditions: H69AR cells, CellTiter-Glo, 72 h; compound alone cytotoxicity; at 10 µM
row,SMILES,viability
1,O=C(CNC(=O)c1cccs1)NCCN1CCN(c2ccccc2F)CC1,89.3%
2,Cc1ccc(Cn2ccc(NC(=O)c3noc4c3CCCC4)n2)cc1,112%
3,COc1cc(NC(=O)c2cc(-n3cnnc3)ccc2Cl)cc(OC)c1,104%
4,COC(=O)c1ccccc1NC(=O)c1ccc(-c2ccccc2F)o1,60.9%
5,O=C(CN1C(=O)CCS(=O)(=O)c2ccccc21)NCc1ccc(F)cc1,98.4%
6,Cc1c(O)c(CN2CCCC(C)C2)cc2c3c(c(=O)oc12)CCC3 (stereo not drawn),83.1%
7,CC1(C)NC(=O)N(CC(O)CN2CCCCC2)C1=O (stereo not drawn),93.1%
8,CCCOc1ccc(N2C(=O)CC(NCCCN3CCC(C(N)=O)CC3)C2=O)cc1 (stereo not drawn),88.6%
9,Cc1ccc(Nc2nnns2)cc1C,99.8%
10,COc1ccc(S(=O)(=O)N2CCC(C(=O)NCc3ccco3)CC2)cc1,86.6%
11,C=C(CC)C(=O)c1ccc(OCC(=O)O)c(Cl)c1Cl,49.4%
12,Cc1cccc(OCC(=O)Nc2ccccc2N2CCN(C(=O)C(C)C)CC2)c1C,88.8%
13,O=C(NC1CC1)c1cccc(Nc2ccc(-c3ccc4c(c3)OCCO4)nn2)c1,49.1%
14,CNCCCC12CCC(c3ccccc31)c1ccccc12,70.1%
15,Cc1ccccc1C(=O)N1CCC(C(=O)Nc2ccc(S(=O)(=O)N3CCCC3)cc2)CC1,78.8%
16,CC(=O)c1cc(-c2ccccc2)n(CC(=O)N2CCN(C3CCCC3)CC2)c1C,80.5%
17,CCOc1ccccc1N1C(=O)CC(Sc2ncccc2C(=O)O)C1=O (stereo not drawn),99.9%
18,Clc1ccccc1-c1nnc2sc(-c3ccccn3)nn12,86.3%
19,COc1ccc(Cl)c(N2CCN(CCCNC(=O)Nc3ccc(C)cc3)CC2)c1,45.4%
20,COc1ccc(Cl)cc1N1CCN(CCNC(=O)Nc2ccccc2C)CC1,48.7%

row,SMILES,viability
1,C=CCn1c(Cc2csc(N)n2)nnc1SCC(=O)OCC,91.9%
2,COc1cc2nc(N3CCN(C(=O)C4COc5ccccc5O4)CC3)nc(N)c2cc1OC (stereo not drawn),8.23%
3,CC(=O)Nc1ccc(S(=O)(=O)N2CCN(Cc3ccncc3)CC2)cc1,109%
4,C[C@]12CC[C@@H]3c4ccc(OC(=O)c5ccccc5)cc4CC[C@H]3[C@@H]1CC[C@@H]2O,39%
5,CCN(c1ccccc1)S(=O)(=O)c1ccc(F)cc1C,90.4%
6,CC(=O)Nc1cccc(NC(=O)CSc2nnnn2C)c1,106%
7,COc1ccccc1N1CCN(Cc2nc(N)nc(Nc3ccc(C)c(Cl)c3)n2)CC1,38.8%
8,COc1cccc(-c2cc(C(=O)Nc3cc(C)n(Cc4ccc(Cl)cc4)n3)no2)c1,52.1%
9,CC(=O)C(Sc1ncnc2c1nnn2-c1ccc(F)cc1)C(=O)N(C)C (stereo not drawn),48.7%
10,Cc1ccccc1NS(=O)(=O)c1ccc(NC(=O)c2ccco2)cc1,89.2%
11,Cc1cc(-n2c(C)cc(C(=O)CSc3nnnn3-c3ccc(Cl)cc3)c2C)no1,49.2%
12,c1ccc(OCCOc2ncnc3sccc23)cc1,98.7%
13,CNCCCN1c2ccccc2CCc2ccccc21,90.4%
14,O=S(=O)(c1ccc(Oc2ccc(-c3nnco3)cc2)nc1)N1CCC(Cc2ccccc2)CC1,51.9%
15,COc1cccc(CN2C(=O)C3(C(C#N)=C(N)OC4=C3C(=O)CCC4)c3ccccc32)c1 (stereo not drawn),10.6%
16,COC(=O)Nc1nc2ccc(Sc3ccccc3)cc2[nH]1,11.7%
17,CC(C)c1ccc(-c2nc(N3CCOCC3)[nH]c(=O)c2C#N)cc1,98%
18,COc1ccc2oc(C)c(C(=O)Cn3ccnc3)c2c1,87.8%
19,O=C(CCN1CCOCC1)Nc1ccc2c(c1)CCC2,93.7%
